Screening results (PubChem BioAssay)
Only some compounds are listed: those with a hit (about 7.4% of all), similar ones and a draw of the others.
Rab9 promoter act: Rab9 promoter activation; Huh7 Rab9 promoter-luciferase reporter, luminescence, 24 h; Potency, µM (titrated, usually from 9.22 µM), inactives show top-dose activation, negative = inhibition, hits mostly activators; 320,000 compounds, 2.8% hits; AID 485297; further: % of control where 0% means no effect; nearly all actives have a fitted effect of over 60% in size
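Luminescence from Amplite-detected luciferase (10 minutes, ambient) reports Rab9 promoter activation. Before that, stable Rab9-luciferase Huh7 cells (1500/well, reduced-serum OP-MEM I plus 10% FBS) were exposed to compound for 24 hours at 37C.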
NPC1 promoter act: NPC1 promoter activation | 320,000 compounds, 2.4% hits | Potency, µM (series often up to 9.22 µM), without a hit: top-dose activation, most hits filed as activators | Huh7 NPC1 promoter luciferase reporter, 24 h; further: % of control where 0% means no effect; nearly all actives have a fitted effect of over 60% in size
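Huh7 reporter cells (NPC1 promoter driving luciferase) are dosed with compound for 24 h at 37 °C, 5% CO2; luciferase detection reagent is then added and luminescence measured after 10 min at ambient temperature.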
FLuc modulator: inhibits or activates purified firefly luciferase, miR-21 counter-screen | P08659 | purified FLuc, Km substrates, luminescence inhibition | Potency, µM (highest dose often 57.5 µM), for inactives: at the highest dose activity change, negative = inhibition, actives largely listed as inhibitors | 360,000 compounds, 6.9% hits | AID 588342;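 further: plate controls were vehicle for no effect and reference inhibitor for full effect; nearly all actives have a fitted effect of over 55% in size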
Target sequence (P08659 whole entry, looked up): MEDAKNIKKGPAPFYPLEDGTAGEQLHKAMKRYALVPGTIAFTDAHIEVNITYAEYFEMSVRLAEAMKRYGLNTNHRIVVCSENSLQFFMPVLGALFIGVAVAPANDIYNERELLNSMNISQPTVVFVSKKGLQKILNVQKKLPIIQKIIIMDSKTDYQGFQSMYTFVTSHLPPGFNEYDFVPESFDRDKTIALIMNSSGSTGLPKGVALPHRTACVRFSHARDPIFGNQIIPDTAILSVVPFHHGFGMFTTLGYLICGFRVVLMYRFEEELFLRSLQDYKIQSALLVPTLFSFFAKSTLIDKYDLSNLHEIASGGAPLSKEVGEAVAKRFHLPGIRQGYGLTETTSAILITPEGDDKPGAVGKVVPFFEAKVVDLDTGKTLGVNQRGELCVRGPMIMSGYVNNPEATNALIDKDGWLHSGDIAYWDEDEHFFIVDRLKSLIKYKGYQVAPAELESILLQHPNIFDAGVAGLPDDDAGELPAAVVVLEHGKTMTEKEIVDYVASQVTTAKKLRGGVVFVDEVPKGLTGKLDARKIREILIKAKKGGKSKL
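Purified P. pyralis luciferase, 10 nM final, with Km-level 10 uM D-luciferin and 10 uM ATP in 50 mM Tris acetate pH 7.5, 10 mM Mg acetate, 0.01% Tween-20, 0.05% BSA; 6-point qHTS titration about 60 µM downward; luminescence read.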
ELG1 genotoxic: genotoxicity induction in ELG1-luciferase HEK293T cells; Potency, µM (titrated, usually from 46 µM), for the others: at the top dose activity change, positive = activation, hits mostly activators; 330,000 compounds, 1.3% hits; HEK293T ELG1-luciferase reporter, luminescence, 16 h; further: % of control where 0% means no effect; nearly all actives have a fitted effect of over 60% in size
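Cells (2,000/well) expressing the ELG1-luciferase fusion are dosed by pin tool and kept 16 hr at 37 °C, 5% CO2. Signal comes from ONE-Glo luciferase reagent after 30 min at room temperature.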
SMN2 splice up: SMN2 splice variant enhancement | HEK293 SMN2-luciferase splicing reporter, luminescence, 30-36 h | Potency, µM (series often up to 46.1 µM), inactives show at the highest dose activity change, positive = activation, usual class: activators | 210,000 compounds, 2.8% hits | AID 1458; further: % of control where 0% means no effect; nearly all actives have a fitted effect of over 55% in size
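HEK293 cells carry an SMN2 minigene-luciferase reporter in which exon 7 inclusion puts luciferase in frame. Cells were seeded at 2000 cells/well, attached for 10-12 hours, then exposed to compounds for 30-36 hours at 37C before ONE-Glo luminescence.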
* hit, by the source's call; ? = inconclusive; / = no result shown; ! = repeats disagree; [ ] = dose if it differs, or a comment. The call rests on the fitted dose curve; in most records, active means well fitted curve in the direction sought with a large enough effect; inconclusive means small, poorly fitted or top-dose-only effect, or another doubt; inactive means no such curve, though single readings can be large; an effect the other way counts as inactive or inconclusive. Potency means the concentration at half of the fitted maximal effect.

SMILES | Rab9 promoter act | NPC1 promoter act | FLuc modulator | ELG1 genotoxic | SMN2 splice up
O=C(Nc1ccc(NC(=O)c2ccccn2)cc1)C(=O)Nc1ccc2c(c1)OCCO2 | 15% | 11% | 0% | 10% | ?
COC(=O)N1CCC2(CCN(C(=O)NC(C)C)CC2)CC1 | / | / | / | / | -4%
CCOCCCN(Cc1ccco1)S(=O)(=O)c1cc2c(cc1Cl)NC(=O)CO2 | / | / | -12% | / | /
CCCC(=O)c1ccc(N2CCCCC2)c(F)c1 | ? | ? | 13µM* | ? | -7%
Cc1ccccc1-n1c2nc(=O)[nH]c(=O)c-2cc2c(Cl)cccc21 | / | / | -2% | / | -9%
O=C(c1cccc(NS(=O)(=O)c2cccc([N+](=O)[O-])c2)c1)N1CCOCC1 | -4% | 2% | -3% | -5% | 12%
COc1ccc(OCc2cc(C(=O)NCCCc3ccccc3)no2)c(Cl)c1 | 5% | -20% | ? | -9% | /
O=c1sc(N2CCN(c3ccccc3F)CC2)nc2ccsc12 | 0.79µM* | 1.4µM* | 2.7µM* | 7.3µM* | 13µM*
NC(=O)C1CCN(C(=O)c2ccc3nc(N4CCCCC4)sc3c2)CC1 | 3.2µM* | 2.8µM* | ? | ? | /
O=C(Nc1cccc(Cl)c1)N1N=CCC1c1ccccc1 (stereo not drawn) | -1% | 1% | -3% | -3% | /
Nc1c(C(=O)NCc2ccc3c(c2)OCO3)nnn1Cc1cccc(F)c1 | 7% | -4% | 0% | 3% | /
CCN(CC(=O)NCc1cccs1)C(=O)c1ccc(NS(=O)(=O)c2cccc([N+](=O)[O-])c2)cc1 | -5% | -2% | -14% | -6% | /
c1ccc(-c2nc(-c3cccs3)c(NC3CCCCC3)o2)cc1 | / | / | / | / | -1%
COC(=O)c1ccc(C23CC4(C2)[C@H](CN(CC2CCCCC2)[C@@H]4c2ccccc2)C3c2ccc(C(F)(F)F)cc2)cc1 (stereo partly drawn) | -10% | -4% | 0% | -5% | -34%
CCOC(=O)c1cc(-c2ccccc2)sc1NC(=O)c1ccc(OC)cc1 | 0% | 1% | ? | -1% | -22%
CCOc1ccc(C(=O)CSCCC(=O)O)cc1 | -3% | -4% | 6µM* | 16% | 1%
Nc1cc(-c2ccccc2)ccc1O | 1% | 12% | 24µM* | 3% | -1%
Cc1ccccc1/C=N/NC(=O)c1sccc1C | 2.2µM* | ? | 1.5µM* | 18µM* | 10µM*
CCOC(=O)Cn1c(=N)n(Cc2ccc(C(C)(C)C)cc2)c2ccccc21 | / | / | 1% | / | -15%
Cc1cccc(C)c1OCc1cc(C(=O)N2CCN(c3ccc(F)cc3)CC2)no1 | 1.1µM* | 0.63µM* | 3.4µM* | ? | /
CC(C)c1onc(C(=O)Nc2ccc3c(c2)OCO3)c1[N+](=O)[O-] | 0% | 1% | 27µM* | ? | /
CCCCc1ccc(NC(=O)C2CCCO2)cc1 (stereo not drawn) | 2.2µM* | 1.6µM* | 13µM* | ? | 10µM*
CN1CCC(=NOc2ccc([N+](=O)[O-])cc2)CC1 | 1.6µM* | 1.8µM* | ? | ? | /
Cc1ccnc(NC(=O)CNC(=O)c2ccc(Br)o2)c1 | -7% | 6% | ? | 16µM* | /
O=C(Nc1nccs1)c1ccc(N2CCOCC2)c([N+](=O)[O-])c1 | 2.2µM* | 1.8µM* | 12µM* | ? | /
SMILES | Rab9 promoter act | NPC1 promoter act | FLuc modulator | ELG1 genotoxic | SMN2 splice up
O=C(CCNS(=O)(=O)c1ccccc1F)NC1CCCCCC1 | -4% | 1% | 1% | -1% | /
Cc1ccc(OCC(=O)Nc2cccc3ccc(C)nc23)c(C)c1 | / | / | 0% | / | 1%
CC(C)(C)c1csc(NNC(=O)c2ccc(Br)cc2)n1 | 7% | 14% | ? | 9% | -61%
CCOC(=O)C1CCN(C(=O)Nc2ccc3c(c2)nc(C)n3C)CC1 | ? | ? | 0% | ? | 11µM*
O=C(c1ccccc1)c1cnc(Nc2ccccc2Cl)s1 | 1.3µM* | 1µM* | 1.9µM* | ? | 20µM*
O=C(Nc1n[nH]c(=S)s1)c1ccc2ccccc2c1 | 0.79µM* | 1.1µM* | 27µM* | ? | /
CN(C)S(=O)(=O)c1ccc(-c2cn3ccccc3n2)cc1 | 2.5µM* | ? | 5.4µM* | 5.8µM* | ?
CCCc1nnc(NC(=O)Cc2coc3ccc(C)cc23)s1 | / | / | 1% | / | 5%
COc1ccc(CCNC(=O)Cn2nc(C)c3c(C)n(-c4ccc(C)cc4)nc3c2=O)c(OC)c1 | -16% | -16% | 0% | / | /
Cc1ccc2nc(-c3ccccc3)cc(C(=O)N(C)CC(=O)Nc3ccccc3Br)c2c1 | -1% | 1% | 17µM* | -10% | /
Cc1oc2ncn(C)c(=O)c2c1C(=O)N1CCN(c2ccccc2)CC1 | / | / | 3% | / | -5%
CC(CCc1ccccc1)NC(=O)CCCCCNc1nc(=S)[nH]c2ccccc12 (stereo not drawn) | -11% | -1% | 1% | -10% | /
COc1ccc(CNC(=S)N/N=C(/C)c2ccccc2)cc1 | ? | ? | 7.6µM* | 18µM* | /
Cc1cc(C)c(C)c(S(=O)(=O)N2CCCN(C)CC2)c1C | 2% | 0% | -1% | -3% | /
COc1cc(OC)c2c(=O)c(O)c(-c3ccc(OC)c(OC)c3)oc2c1 | / | / | / | / | -4%
COc1cc(OC)cc(-c2cc3nc(C)c(CCC(=O)O)c(C)n3n2)c1 | -14% | -15% | 15µM* | -11% | -36%
Cc1ccc(-c2noc(-c3cc(-c4ccc(F)cc4)n[nH]3)n2)cc1 | / | / | -10% | / | /
O=C(NCCc1ccc(Cl)cc1)C1CC(=O)N(C2CCCC2)C1 (stereo not drawn) | -2% | -2% | 0% | 0% | /
Cc1ccc2sc(NC(=O)C3CC3)nc2c1C | ? | ? | 17µM* | ? | /
O=C(N/N=C\c1c(O)ccc2ccccc12)c1ccc(Cn2cccn2)o1 | -28% | -18% | -17% | ? | -93%
